# HT1080-NT tox: qHTS for induction of synthetic lethality in tumor cells producing 2HG: qHTS for the HT-1080-NT fibrosarcoma cell line | Potency, µM (titrated, usually from 46.1 µM), for inactives: at the highest dose activity, negative = less viability, hits mostly cytotoxic | HT-1080-NT fibrosarcoma viability, CellTiter-Glo ATP luminescence, 48 h | 360,000 tested, 1.6% active | AID 686970, 2013;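 also: NT is the 2HG producing partner of a matched IDH1 knockdown line; 0% = DMSO-treated cells and -100% = media-only wells without cells; nearly all actives have a fitted effect of over 55% in size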
#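 A 48-hour cytotoxicity screen used HT-1080-NT cells plated 2 hours before compound delivery. ATP-based CellTiter-Glo luminescence measured viability, normalized to DMSO and no-cell controls.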
# HT1080 IDH1KD tx: qHTS for induction of synthetic lethality in tumor cells producing 2HG: qHTS for the HT-1080-IDH1KD cell line; HT-1080 IDH1 knockdown viability, ATP luminescence, 48 h; Potency, µM (doses to about 46.1 µM), for inactives: at the top dose activity, negative = toxicity, actives largely listed as cytotoxic; 360,000 tested, 2% active;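 also: 0% = DMSO wells and -100% = cell-free medium wells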
#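 IDH1KD HT-1080 cells, 750/well, RPMI + 5% FBS; compound pinned after 2 h settling; 48 h, 37 °C; CellTiter-Glo luminescence; % activity normalised to DMSO and no-cell wells; curves fitted, classed by r2 and efficacy.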
# ATXN viability: Viability Counterscreen for Primary qHTS for Inhibitors of ATXN expression; Potency, µM (highest dose often 56.7 µM), hits mostly cytotoxic; S2 cells (HEK-293 line with an ATXN2-luciferase reporter) viability, CellTiter-Fluor protease fluorescence, 24 h; 400,000 tested, 0.49% active; also: nearly all actives have a fitted effect of over 40% in size
# KB-V1 cytotox: qHTS assay for MDR1-selective chemotherapeutics: Primary screen using the drug-selected MDR subline cells KB-V1 | KB-V1 MDR cells viability, CellTiter-Glo, 72 h | 400,000 tested, 3.4% active | Potency, µM (titrated, usually from 46.1 µM), actives largely listed as cytotoxic; also: % is scaled to controls: 0 for no effect and ±100 for the full control effect; nearly all actives have a fitted effect of over 60% in size
#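 KB-V1 cells (P-gp-expressing MDR subline of KB-3-1) in phenol-red-free DMEM with 10% FBS were exposed to library compounds over a concentration series for 72 h at 37 degrees C. Viability read by CellTiter-Glo luminescence; concentration-effect curves fitted after normalization.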
# KB-3-1 tox: qHTS assay for MDR1-selective chemotherapeutics: Primary screen using the parental adenocarcinoma cell KB-3-1. KB-3-1 viability, CellTiter-Glo ATP luminescence, 72 h. Potency, µM (top dose mostly 46.1 µM), usual class: cytotoxic. 400,000 tested, 1.4% active. AID 1347075, 2019; also: % is scaled to controls: 0 for no effect and ±100 for the full control effect; nearly all actives have a fitted effect of over 60% in size
#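 Cytotoxicity measured as CellTiter-Glo luminescence after 72 h at 37 C. Compound titrations were pinned onto drug-naive KB-3-1 parental adenocarcinoma cells grown in DMEM with 10% FBS, and normalized data fitted to concentration-response curves.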
# ATXN2 expr inh: Primary qHTS for Inhibitors of ATXN expression. Potency, µM (titrated, usually from 57 µM), inactives show at the highest dose activity change, negative = inhibition, usual class: inhibitors. AID 1745845, 2022. 360,000 tested, 0.72% active. HEK-293 ATXN2-luciferase reporter, luminescence, 24 h; also: % is scaled to controls: 0 for no effect and ±100 for the full control effect; nearly all actives have a fitted effect of over 55% in size
#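 qHTS (up to 57 uM final) was run with 24 h compound exposure of reporter cells at 37 °C. Each well was multiplexed: SteadyGlo luminescence measured ATXN2-luciferase expression after a fluorogenic Gly-Phe-AFC viability readout (25 uM final).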
# Starred values were filed as active, the others as inactive; i = inactive; ? = inconclusive; nt = no result shown; ! = not active in a repeat; [ ] = dose if it differs, or a comment. The list is not random: actives were taken first. Their share in the collection is about 6.2%. Calls follow the shape of the dose curve; as a rule, active = well fitted curve in the direction sought with a large enough effect; inconclusive = small, poorly fitted or top-dose-only effect, or another doubt; inactive = no such curve, though single readings can be large; an effect the other way counts as inactive or inconclusive. Potency is read from the fitted curve at half-maximal effect.
SMILES,HT1080-NT tox,HT1080 IDH1KD tx,ATXN viability,KB-V1 cytotox,KB-3-1 tox,ATXN2 expr inh
CCc1ccccc1Nc1cc(C(=O)NCCc2ccccc2)c2ccccc2n1,nt,nt,?,i,i,?
CSc1ccc(Cn2c(C)c(C(=O)NCc3ccc(Cl)c(Cl)c3)sc2=O)cc1,-24.7%,-14.1%,i,16.4µM*,14.6µM*,-28.0%
COc1cc(CNCCN2CCOCC2)ccc1OCc1cccc(Cl)c1,?,?,i,i,i,-0.2%
COC(=O)c1ccc2nc(C)cc(Nc3ccccc3C)c2c1,-16.3%,-5.4%,i,i,i,-19.0%
COc1ccccc1N1CCN(C(=O)c2cc3ccc4ccc(C)[nH]c4c3n2)CC1,nt,nt,i,?,i,?
CC(C)C[C@H](NC(=O)c1[nH]cnc1C(=O)N[C@@H](C)c1ccccc1)C(=O)OC(C)(C)C,?,?,25.1µM*,i,?,?
CN(C)c1ccc(/C=C/C=C2/SC(=S)N(c3ccccc3)C2=O)cc1,1.5%,-19.6%,15.8µM*,?,i,1.7%
O=C(CS(=O)c1ccc(C(F)(F)F)cc1[N+](=O)[O-])Oc1ccccc1 (centres undefined),16.4µM*,16.4µM*,?,?,?,?
C=CCOC(=O)C(C#N)c1nc2ccccc2nc1N1CCN(Cc2ccc3c(c2)OCO3)CC1 (centres undefined),-1.8%,-3.0%,i,23.1µM*,i,3.4%
CCOC(=O)c1sc(C)c2c1NC1(CCCCC1)NC2=O,6.0%,-2.4%,i,i,i,16.3%
CN(C)CC(C)(O)c1ccc2c(c1)CN(Cc1cccn1-c1cccnc1)CCO2 (centres undefined),nt,nt,i,nt,nt,nt
O=C(NCc1ccc(N2CCCC2=O)cc1)Nc1cccc(Cl)c1,-2.7%,-23.7%,i,16.4µM*,i,-30.2%
CN(Cc1ccccc1)S(=O)(=O)c1ccc(Cl)c(C(=O)N2CCC(C(N)=O)CC2)c1,-0.5%,1.6%,i,i,i,-0.3%
CCN1C(=O)CC(C(C)C)N(C2CCCC2)c2nc(Nc3ccc(C(=O)NC4CCN(C)CC4)cc3OC)ncc21 (centres undefined),-22.2%,-21.9%,nt,?,?,?
COCCn1c(C)cc(O)c(C(c2cccc(F)c2)N2CCN(c3ccccc3)CC2)c1=O (centres undefined),nt,nt,nt,i,i,nt
Cc1cc[n+](C)c2ccccc12,nt,nt,nt,i,i,nt
COc1cccc(CC(=O)NCC2Cc3cc(Cl)cc(-c4ncccn4)c3O2)c1 (centres undefined),nt,nt,i,nt,nt,nt
CCN(Cc1ccccc1)S(=O)(=O)c1ccc(C(=O)N(CCCN(C)C)c2nc3cc(C)cc(C)c3s2)cc1,16.4µM*,23.1µM*,25.1µM*,?,?,?
Cc1ccc(NC2=CC(=O)CC(c3ccc(Cl)cc3)C2)cc1 (centres undefined),-5.4%,-4.9%,i,?,i,-20.5%
CC(C)N=c1scc(-c2ccco2)n1/N=C/c1ccc(O)c(O)c1,-8.6%,-22.1%,31.6µM*,?,i,0.0%
c1c2c(cc3sc(N4CCOCC4)nc13)OCCO2,-24.7%,?,i,20.6µM*,?,6.31µM*
CCCc1sc(N/N=C/c2ccccn2)nc1-c1ccc(Br)cc1,3.55µM*,2.82µM*,nt,?,?,2.82µM*
COc1ccccc1C1c2ccc3ccccc3c2Oc2ncn(CCN(C)C)c(=N)c21 (centres undefined),10.3µM*,8.2µM*,22.4µM*,?,?,25.1µM*
CNC(=O)c1nnsc1S(=O)c1ccc(Cl)cc1 (centres undefined),14.6µM*,23.1µM*,?,i,?,35.4%[11.3 µM]
Cc1nnc(NC(=O)c2sc3nc(-c4cccs4)cc(C(F)(F)F)c3c2N)s1,-22.9%,-4.6%,?,13µM*,i,-9.0%
SMILES,HT1080-NT tox,HT1080 IDH1KD tx,ATXN viability,KB-V1 cytotox,KB-3-1 tox,ATXN2 expr inh
CCOC(=O)c1ccc(NC(=O)CSc2nccn2-c2cc(C)cc(C)c2)cc1,nt,nt,i,i,?,-0.9%
CCNC(=O)C1CCCN(c2nn3cc(-c4ccc(C)cc4)nc3s2)C1 (centres undefined),nt,nt,nt,i,i,nt
COc1ccc(NC(=O)Nc2ccccc2F)cc1,?,-8.8%,i,18.4µM*,?,0.0%
CCC(C)/C(C)=N/NC(=O)c1ccc(CSc2nc3ccccc3s2)cc1 (centres undefined),-14.5%,-13.2%,i,23.1µM*,?,-9.1%
O=C(CN1N=C(c2ccccc2)CCC1=O)NCCN1CCc2ccccc2C1,-2.2%,0.0%,i,9.2µM*,i,-5.0%
CCNC(=S)N/N=C1\CCCCc2ccccc21,8.0%,7.6%,i,16.4µM*,i,5.1%
CCCCCCCCCCCCCCCC[N+](C)(C)CCN(Cc1ccc(OC)cc1)c1ncccn1,16.4µM*,18.4µM*,25.1µM*!,i,?,35.5µM*!
CCC(Sc1nc2ccccc2c2nc(CCc3c(C)n[nH]c3C)nn12)C(=O)Nc1ccccc1F (centres undefined),nt,nt,?,i,i,-6.3%
O=C(Nc1ccc(Cl)cn1)c1cnn2c1NC(=C1CC1)C=C2C(F)F,nt,nt,nt,i,i,nt
COc1ccc(OC)c(-c2cnc(OC(C)(C)C)nc2OC(C)(C)C)c1,?,13µM*,i,?,?,nt
FC(F)(F)c1cnc(N2CCCN(C(=S)Nc3ccccc3)CC2)c(Cl)c1,?,23.1µM*,i,?,i,?
CCN(Cc1ccccc1)C(=O)Cn1c(=O)n(-c2ccccc2)c(=O)c2c1c1cc(C)ccc1n2C,nt,nt,?,i,i,6.5%
CCCC(=O)N1CCN(c2ccc(NC(=O)c3ccc([N+](=O)[O-])o3)cc2Cl)CC1,16.4µM*,?,i,?,?,?
COc1ccc(Nc2ncc(C(=O)Nc3cc(Cl)c(OC)cc3OC)c3ccccc23)cc1,nt,nt,i,i,i,8.9%
Cc1cccc(C)c1NC(=O)CN(Cc1ccc(Br)cc1)S(=O)(=O)c1ccccc1,nt,nt,i,i,i,-8.0%
Nc1nc(NCC2CCCO2)nc(Nc2ccccc2)c1[N+](=O)[O-] (centres undefined),0.6%,-7.5%,i,10.3µM*,i,-10.8%
